# Results published in article PMC4336329 (PLoS ONE, 2015).
# The whole screen tested about 310,000 compounds, of which about 2,200 (0.71%) showed an effect of 50% or more. Effects have a minus sign here. The list comes from a sample in which strong results are over-represented; it also holds similar structures and randomly drawn compounds.
# Target: human ether-à-go-go-related gene (hERG) potassium channel (human, UniProt Q12809)
# Test: primary screen, population patch clamp on CHO cells stably expressing hERG; higher = less effect of the substance
# Sequence of human ether-à-go-go-related gene (hERG) potassium channel (Q12809 whole entry, looked up): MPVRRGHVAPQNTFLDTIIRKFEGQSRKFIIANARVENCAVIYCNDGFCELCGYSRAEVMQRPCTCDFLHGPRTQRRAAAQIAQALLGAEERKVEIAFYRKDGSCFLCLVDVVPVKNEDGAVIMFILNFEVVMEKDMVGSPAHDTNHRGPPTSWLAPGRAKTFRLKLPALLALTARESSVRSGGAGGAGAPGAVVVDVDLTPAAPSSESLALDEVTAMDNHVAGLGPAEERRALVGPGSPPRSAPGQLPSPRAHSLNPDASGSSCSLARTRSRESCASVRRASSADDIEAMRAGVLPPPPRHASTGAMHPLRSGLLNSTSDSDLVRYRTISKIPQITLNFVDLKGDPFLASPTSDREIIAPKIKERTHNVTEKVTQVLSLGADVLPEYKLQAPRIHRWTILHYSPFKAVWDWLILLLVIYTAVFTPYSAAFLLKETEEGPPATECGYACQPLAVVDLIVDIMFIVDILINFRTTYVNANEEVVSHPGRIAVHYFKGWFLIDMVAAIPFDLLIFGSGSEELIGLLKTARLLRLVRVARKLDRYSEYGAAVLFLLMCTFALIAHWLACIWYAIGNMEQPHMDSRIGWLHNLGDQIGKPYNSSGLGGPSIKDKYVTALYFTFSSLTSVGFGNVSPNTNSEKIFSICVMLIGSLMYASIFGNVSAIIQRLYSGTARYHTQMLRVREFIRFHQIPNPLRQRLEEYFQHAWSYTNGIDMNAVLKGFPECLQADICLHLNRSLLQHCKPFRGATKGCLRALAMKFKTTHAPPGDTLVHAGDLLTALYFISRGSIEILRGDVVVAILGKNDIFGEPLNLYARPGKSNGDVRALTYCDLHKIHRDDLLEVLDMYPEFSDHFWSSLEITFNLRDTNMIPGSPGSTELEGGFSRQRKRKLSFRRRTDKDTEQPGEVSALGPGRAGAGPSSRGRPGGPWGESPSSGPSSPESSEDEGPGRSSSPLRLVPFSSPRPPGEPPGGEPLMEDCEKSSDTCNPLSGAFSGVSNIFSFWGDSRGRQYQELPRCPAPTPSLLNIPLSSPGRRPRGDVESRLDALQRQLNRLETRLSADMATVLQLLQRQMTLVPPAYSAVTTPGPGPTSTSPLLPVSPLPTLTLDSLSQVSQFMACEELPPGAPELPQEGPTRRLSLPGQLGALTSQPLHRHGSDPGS
row,Compound,"hERG current change (%, negative = inhibition) at 1uM"
1,COc1cccc(C(=O)CN(C(=O)c2ccc(Cl)cc2Cl)N2C(=O)c3ccccc3C2=O)c1,8.71%
2,CC1=CCC(C(=O)O)C(C(=O)Nc2cccnc2)C1 (stereo not shown),5.97%
3,CN(C)c1cc(NC(=O)CNC(C)(C)CC(C)(C)C)c2ccccc2n1.O=C(O)C(=O)O,-7.36%
4,O=[N+]([O-])c1ccc(N2CCN(S(=O)(=O)c3ccccc3)CC2)c2cccnc12,-75.6%
5,CCOC(=O)C1(CCc2ccccc2)CCN(Cc2ccc(C(=O)OC)cc2)CC1,-86.1%
6,COc1ccccc1CNS(=O)(=O)c1ccc(-n2cccn2)cc1,13.3%
7,Cc1ccc(S(=O)(=O)N2CCOCC2)cc1NC(=O)COC(=O)CNC(=O)c1ccc(C(C)(C)C)cc1,20.2%
8,CCOC(=O)c1cc2c(=O)n3ccccc3nc2n(CCCOC)c1=NC(=O)c1ccncc1,-40%
9,CCOc1ccc(CNCCc2ccc3c(c2)OCO3)cc1,-52.6%
10,CCOc1ccc(NC(=O)CN2CCN(CC(=O)Nc3cc(OC)cc(OC)c3)CC2)cc1,-71.3%
11,COc1ccc(CNC(=O)C2(CC3CC(c4ccccc4)=NO3)CCN(C(=O)C3(C)CC3)CC2)cc1 (stereo not shown),-37.1%
12,CCOc1ccc(C(=O)N2CCCN(C(=O)c3ccc(OCC)cc3)CC2)cc1,-69.3%
13,CC1CC(C)CN(c2nc3c(c(=O)n(C)c(=O)n3C)n2C)C1 (stereo not shown),11.1%
14,Cc1sc2nc[nH]c(=O)c2c1-c1ccc(F)cc1,17.2%
15,C/C(N)=C(/C#N)C(=O)CSc1nc2ccccc2[nH]1,5.05%
16,CCNC(=O)CN(C1CCCCC1)S(C)(=O)=O,1.29%
17,Cc1ccc(-n2cc(CN3CCC(CO)(Cc4ccccc4)CC3)cn2)cc1,-22%
18,COc1ccc(C(=O)N/N=C/c2ccc(OC)c(CN3CCN(c4ccc(F)cc4)CC3)c2)cc1,-83.5%
19,CC1CN(C(=O)c2c(Br)cnn2C)CC(C)O1 (stereo not shown),4.32%
20,COc1ccc(CN2CCN(c3cccc(C)c3C)CC2)cc1OC,-61.1%
21,CSc1ccc(CN(C)CCc2ccccn2)cc1.O=C(O)C(=O)O,-21.3%
22,CN(C)c1ccc(C(=O)c2ccccc2C(=O)O)c(O)c1,13.2%

row,Compound,"hERG current change (%, negative = inhibition) at 1uM"
1,CCN1CCC(N2CCN(c3ccc(Cl)cc3)CC2)CC1,10.7%
2,CCc1cc(C(=O)N/N=C/c2ccc(O)cc2)c2ccccc2n1,9.78%
3,C/C(=N\Nc1nc2ccccc2[nH]1)c1cccs1,-0.576%
4,O=C(CNS(=O)(=O)c1cccc(C(F)(F)F)c1)Nc1ccccc1F,-2.49%
5,CCCOc1ccccc1N/C(=N/c1nc(C)cc(C)n1)NC(=O)Nc1ccc(Cl)cc1,8.59%
6,Cc1cccn2c(=O)c3cc(C(=O)NC4CCCC4)c(=N)n(CC4CCCO4)c3nc12 (stereo not shown),-80.2%
7,O=C(OCc1ccc([N+](=O)[O-])cc1)C1CC(=O)N(CCc2ccccc2)C1 (stereo not shown),-56.3%
8,COc1cc(C(=O)Nc2ccc(C)cc2)c2ccccc2n1,7.49%
9,CC1Sc2n(c3ccccc3[n+]2C)N=C1c1ccccc1.[Br-] (stereo not shown),-16.8%
10,C[C@@H]1CN=C2N(CCNC(=O)CCC3CCCCC3)[C@H](Cc3ccc(O)cc3)CN21,7.9%
11,Cc1ccc(N(C(=O)c2ccccn2)C2(C(=O)NC3CCCC3)CCCCC2)cc1,16.9%
12,CCCCCN(C(=O)CCC(=O)OCc1ccccc1C)c1c(N)n(CCCC)c(=O)[nH]c1=O,7.65%
13,CCOc1cc(C(=O)NCCc2ccc(S(N)(=O)=O)cc2)cc(OCC)c1OCC,3.65%
14,CCOc1ccc(Cl)cc1Nc1nc(NCCO)nc(N2CCCC2)n1,5.92%
15,Cc1ccccc1NC(=O)CSC(N)=O,24%
16,COc1ccc(CN2CCC(Oc3cc(C(=O)NC4CC4)ccc3OC)CC2)c(O)c1,-87.5%
17,Cc1ccc(C(=O)N2CCN(c3ccc([N+](=O)[O-])cc3)CC2)o1,-79%
18,COc1ccccc1Nc1ncnc2ccc(C)cc12,12.7%
19,O=C(Cc1ccc(Cl)cc1)NCC(=O)N1CCCCCC1,4.89%
20,COc1ccc(C(=O)N2CCN(c3ccccn3)CC2)cc1,6.53%
21,CCCCc1ccc(-c2nc(NC(=O)C3C4CCC(O4)C3C(=O)O)sc2C)cc1 (stereo not shown),11.9%
22,CCCN1CCN(c2ccc([N+](=O)[O-])cc2C#N)CC1,-57.8%

row,Compound,"hERG current change (%, negative = inhibition) at 1uM"
1,C=CC[n+]1c(/C=C2\C=Cc3cc(C)ccc3N2CC)ccc2ccccc21.[Br-],-92.1%
2,C[C@]12CCC[C@H](O1)[C@H]([C@@H](O)c1ccccc1)O2,16.5%
3,COc1ccccc1/C=C/CN1CCC(Oc2ccc(C(=O)N3CCCC3)cc2)CC1,10.1%
4,COc1ccccc1C(=O)Nc1nnc(S(=O)(=O)N2CCC(C)CC2)s1,12.4%
5,C=CCn1c(COc2ccc(Cl)cc2)nnc1SCC(=O)N/N=C/c1cccc(O)c1,4.13%
6,CCN1CCc2c(sc(NC(=O)c3ccc(C(=O)c4ccccc4)cc3)c2C(N)=O)C1.Cl,-7.72%
7,Cc1ccc(OCCOCCn2cnc3ccccc3c2=O)c([N+](=O)[O-])c1.O=C(O)C(=O)O,-6.31%
8,CC(C)COC(=O)NC1c2ccccc2Oc2ccccc21,-2.38%
9,O=C(CC1CCCCC1)c1c(O)c2ccccc2oc1=O,-4.69%
10,c1ccc(-c2nc(NCCCN3CCOCC3)c3ccccc3n2)cc1,3.18%
11,COc1ccc(NC(=O)COc2ccc(C)cc2)c([N+](=O)[O-])c1,8.91%
12,Fc1ccc(-c2n[nH]c(=S)c3ccccc23)cc1,9.98%
13,O=C(Nc1ccc(F)cc1F)N1CCN(C/C=C/c2ccccc2)CC1,-15.3%
14,O=C(NC(CC(=O)N1CCN(c2ccccc2)CC1)c1ccccc1)c1ccccc1Cl (stereo not shown),-19.6%
15,Cc1ccccc1C(=O)Nc1ccccc1C(=O)N1CCC(C)CC1,11.7%
16,COc1cccc(N2CCN(Cc3nc(N)nc(Nc4ccccc4OC)n3)CC2)c1,10.2%
17,O=C(Nc1ccc2oc(=O)ccc2c1)c1cccnc1Cl,-2.76%
18,CN1CCN(CCCNC(=O)c2ccc(CSCc3cccc(Cl)c3)o2)CC1,1.54%
19,Cc1ccc(C(=O)N/C(=C/c2ccc(-c3ccc([N+](=O)[O-])cc3)o2)C(=O)NCCCN(C)C)cc1,-78%
20,CC1(c2nnc(-c3ccncc3)o2)CC(c2ccccc2)=NO1 (stereo not shown),16.4%
21,COc1ccc(-c2nn(-c3ccccc3)cc2/C=N/Nc2ccc3ccccc3n2)cc1OC,7.59%
22,Cc1oc(-c2ccc(Cl)cc2)nc1CN1CCC(C(=O)N2CCN(Cc3ccccc3)CC2)CC1,-48.1%

row,Compound,"hERG current change (%, negative = inhibition) at 1uM"
1,CN(C)C(=O)CSc1nc2ccccc2n1Cc1ccccc1,4.73%
2,Cl.c1ccc(Cn2nnnc2CN2CCCC2)cc1,10.1%
3,Cn1ccnc1SCC(=O)Nc1cc(C(F)(F)F)ccc1N1CCOCC1,-0.591%
4,COc1ccccc1/C=C(/NC(=O)c1ccccc1)C(=O)NCCCn1ccnc1,13.6%
5,OCC1(CCc2ccccc2)CCN(Cc2ccc3nsnc3c2)CC1,-69.1%
6,CN(C)CCNc1nc2sc3c(c2c(=O)n1-c1ccc(F)cc1)CCCCC3,6.73%
7,COc1ccccc1/C=C/CN1CCCC(CCC(=O)NCc2ccc(F)c(F)c2)C1 (stereo not shown),-26.2%
8,Cc1cc2oc(C(=O)N3CCN(CCc4ccccn4)CC3)c(C)c2cc1C,-6.88%
9,O=C(O)c1ccccc1C(=O)O,4.51%
10,CCN1CCc2nc3ccccc3c(C(=O)Nc3ccc(NC(C)=O)cc3)c2C1,12.4%
11,Cc1cc(NC(=O)c2ccc(F)cc2)n(-c2ccccc2)n1,-75.3%
12,COc1cccc(CNC(=O)CCC2CCCN(c3cc(C)nc(N(C)C)n3)C2)c1 (stereo not shown),-27.7%
13,CCN1CCN(c2ncnc3scc(-c4ccc(C)cc4)c23)CC1,3.26%
14,CCOc1ccc(NC(=S)N2CCC(NC(=O)c3ccccc3)CC2)cc1,-3.48%
15,CCOC(=O)N1CCc2c(sc(NC(=O)CN3CCOCC3)c2C(=O)Nc2ccccc2)C1,-31.9%
16,O=C(NCCNC(=O)c1ccc(Cl)cc1Cl)c1cnccn1,6.54%
17,CCN(CC)CCCNC(=O)c1cn(C)c2ccc(S(=O)(=O)N(C)C3CCCCC3)cc2c1=O,12.2%
18,COc1nnc(-c2ccc(C)cc2)c2ccccc12,13.6%
19,CCCc1[nH]n(-c2nc3ccccc3s2)c(=O)c1C=NCCN1CCOCC1,-4.58%
